The results in this text go back to the supplement of paper PMC6555819.

The first test concerns RARg:RXRa (NR concentration 270 nM, RXRa partner concentration 90 nM). Briefly: PBM binding z-score (relative to random genomic background probes); higher = stronger binding; sequences stand for … in GC…GCGATTGACAGCGTAGAATGAAGG
Put shortly: (§1)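 For binding z-scores, the reference was random background probes on custom Agilent 4×180K protein-binding microarrays. These arrays were incubated 1 h with ligand-free nuclear receptor dimers in PBS pH 7.4, 2% milk, 0.02% Triton X-100, 1 mM DTT, 0.2 mg/mL BSA and 0.4 mg/ml salmon testes DNA. Fluorescence was scanned after antibody detection of each partner (one per run) and regression-normalized.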
For GCGACTAGGGCATCAGCAGGTTACCATAACTTAA, the PBM binding z-score amounted to 1.12.

For GATACAGTGTCAAGGCCAGAGTACGCGTATTGAT, the PBM binding z-score stood at 0.527.

In turn, GCGACTGGGGCATCAGCAGGTTTCCATAACTTAA came in with a PBM binding z-score of -0.102.

With CCGACTGGGGCATAAGGTTACCCTAAGCCAGCCC, the PBM binding z-score was found to be 1.27.

For AATACAGGGTCATCGTAGGCCAGCGTACGCACAG, the PBM binding z-score was 5.61.

Turning to GCGACTGGGGCATCAGCAGATTACCATAACTTAA, the PBM binding z-score is -0.0173.

GGACCGAGGGCAAAGTTGATAGCATCTGTCGACG: the PBM binding z-score came to 2.15.

With CGGACTAGGTCATTGACAGGACAGTGAATAGTAA, the PBM binding z-score was found to be 4.64.

Turning to CGTCAAAGTTTAACTAAGGTAACGTAAAGCACGC, the PBM binding z-score came out at 1.51.

Regarding ATATGTAGGTTAGCTGGGGTCATACAGACTAGGC, the PBM binding z-score turned out to be 4.36.

GCGGCTAGGTCAACTGATGGTCAGCTAAAGCTCG displayed a PBM binding z-score of 5.19.

CAGCCTAGGTCATGGCCAGTATAGGAGGAACGTT came in with a PBM binding z-score of 4.38.

Take CCTAGTTGGTCAAGGCCACACACGCTATAGGTAC: the PBM binding z-score was 0.785.

Sequence CCTTACGGGTCAACGTTATAGCACGGGTGGTACG had a PBM binding z-score of 4.85.

The sequence TCTTGTAGATCAAACAGGTTAAGAAAGCCTGAGT gave a PBM binding z-score of 0.214.

Sequence CCTAGTTGGTCAGGAGGTCACACTCCGGATATGA came in with a PBM binding z-score of 4.74.

For TCTAGCAGGCGAGAGGGTCACTCAAGAGGTACGG, the PBM binding z-score stood at 2.04.

For CGAACGAGGGCATGAGTTGATAGCGAATGCCGAT, the PBM binding z-score turned out to be 1.25.

TCATATAGGTAAAAGGTGAAAGTAGGTGTGGTAA showed a PBM binding z-score of 2.13.

ACAGACAGGTGAGTGAAGGTAGCTCAGCTGGACG: the PBM binding z-score was -0.00932.

Sequence CAAACTAGGTCACAGAGGTCAAAGACCGTGCGTA came in with a PBM binding z-score of 7.3.

Turning to TGTCAAAGTTCAAAGGTAACGGAAGTATCCACAC, the PBM binding z-score was 6.56.

Consider CATTACGGGTCACGAGGTTATAGCACGACGAGCG, for which the PBM binding z-score was 6.35.

For ATCTCTAGGTAAAGTTCAGTTAAAGATCGATAGA, the PBM binding z-score was determined as 1.65.

For the sequence CCTACGGGGCCATTCAGAGGTCATTGATCATATG, the PBM binding z-score was determined as 6.22.

For the sequence AGAATGAGGTTAATATCAGGGAAACAGAATACAT, the PBM binding z-score is 1.84.

For the sequence CCGACTGGGCCAAGGTCATTGATCAGTCAAAGCA, the PBM binding z-score was determined as 3.72.

CCTCAGAGGACAGAAGGTCAGAGCTGTCCGCTTT: the PBM binding z-score stood at 3.95.

In the case of CGAACTAGGTCATCCAGGAAAGTGAATACATTGA, the PBM binding z-score is 4.03.

The sequence ACTATTAGTTGAGACGAGTGCAACCGATAGGTTG showed a PBM binding z-score of 0.00696.

As to GCTTACGGGTCAAAGGTTATAGCGTGAATAGAAT, the PBM binding z-score came out at 6.87.

For the sequence ACTATTAGTTGACTTAGGGCAACCGGTACGACGC, the PBM binding z-score came to 0.684.

Take AGATTGAGGTTATACGTAGATCAGGGAAGAAAGT: the PBM binding z-score was 1.71.

Sequence CCTACTAGGTCAATGGTCAGCTAAAGCAGCTCGC had a PBM binding z-score of 3.39.

ATCTGTAGGTAACAAGTTCAGTGAAAGAGAGGAC: the PBM binding z-score stood at 1.44.

CAAACTAGGTCAACAGGTCAAAGTCCGCTTCCCG displayed a PBM binding z-score of 6.85.

In the case of TCTCGGAGGACACGAAAGGTTAGAGCTCGACATC, the PBM binding z-score is 1.94.

Take GCTTGTATATCAAGGTTAAGAAAGACTAAGCTAA: the PBM binding z-score was 0.526.

TCCGCTAGGTCAACGATGGTCAGCTAATCTGCTA returned a PBM binding z-score of 3.93.

The sequence CCTATGAGTTGACCATAAGGGCAACCGAAGCTCG came in with a PBM binding z-score of 2.18.

The subject of the next test is RARg homodimer (NR concentration 270 nM). The description is as above. Put shortly:
as §1
In the case of GCGACTAGGGCATCAGCAGGTTACCATAACTTAA, the PBM binding z-score is 0.817.

Sequence GATACAGTGTCAAGGCCAGAGTACGCGTATTGAT returned a PBM binding z-score of 1.03.

For GCGACTGGGGCATCAGCAGGTTTCCATAACTTAA, the PBM binding z-score is -0.261.

Sequence CCGACTGGGGCATAAGGTTACCCTAAGCCAGCCC displayed a PBM binding z-score of 0.806.

As to AATACAGGGTCATCGTAGGCCAGCGTACGCACAG, the PBM binding z-score came out at 4.89.

Take GCGACTGGGGCATCAGCAGATTACCATAACTTAA: the PBM binding z-score stood at 0.481.

On to GGACCGAGGGCAAAGTTGATAGCATCTGTCGACG, for which the PBM binding z-score was 1.79.

The sequence CGGACTAGGTCATTGACAGGACAGTGAATAGTAA had a PBM binding z-score of 4.39.

CGTCAAAGTTTAACTAAGGTAACGTAAAGCACGC had a PBM binding z-score of 1.92.

Sequence ATATGTAGGTTAGCTGGGGTCATACAGACTAGGC came in with a PBM binding z-score of 3.32.

Take GCGGCTAGGTCAACTGATGGTCAGCTAAAGCTCG: the PBM binding z-score was 5.19.

CAGCCTAGGTCATGGCCAGTATAGGAGGAACGTT: the PBM binding z-score turned out to be 4.94.

In turn, CCTAGTTGGTCAAGGCCACACACGCTATAGGTAC had a PBM binding z-score of 1.19.

Sequence CCTTACGGGTCAACGTTATAGCACGGGTGGTACG came in with a PBM binding z-score of 4.64.

For TCTTGTAGATCAAACAGGTTAAGAAAGCCTGAGT, the PBM binding z-score worked out at 0.186.

CCTAGTTGGTCAGGAGGTCACACTCCGGATATGA had a PBM binding z-score of 4.43.

The sequence TCTAGCAGGCGAGAGGGTCACTCAAGAGGTACGG showed a PBM binding z-score of 1.83.

CGAACGAGGGCATGAGTTGATAGCGAATGCCGAT registered a PBM binding z-score of 1.69.

In turn, TCATATAGGTAAAAGGTGAAAGTAGGTGTGGTAA displayed a PBM binding z-score of 1.16.

ACAGACAGGTGAGTGAAGGTAGCTCAGCTGGACG: the PBM binding z-score was determined as 0.0793.

As for CAAACTAGGTCACAGAGGTCAAAGACCGTGCGTA, the PBM binding z-score was found to be 7.86.

In turn, TGTCAAAGTTCAAAGGTAACGGAAGTATCCACAC returned a PBM binding z-score of 5.94.

Sequence CATTACGGGTCACGAGGTTATAGCACGACGAGCG yielded a PBM binding z-score of 5.8.

The sequence ATCTCTAGGTAAAGTTCAGTTAAAGATCGATAGA returned a PBM binding z-score of 2.5.

As for CCTACGGGGCCATTCAGAGGTCATTGATCATATG, the PBM binding z-score worked out at 3.77.

In turn, AGAATGAGGTTAATATCAGGGAAACAGAATACAT gave a PBM binding z-score of 1.48.

In the case of CCGACTGGGCCAAGGTCATTGATCAGTCAAAGCA, the PBM binding z-score came out at 3.11.

With CCTCAGAGGACAGAAGGTCAGAGCTGTCCGCTTT, the PBM binding z-score worked out at 3.91.

In turn, CGAACTAGGTCATCCAGGAAAGTGAATACATTGA returned a PBM binding z-score of 4.93.

In turn, ACTATTAGTTGAGACGAGTGCAACCGATAGGTTG displayed a PBM binding z-score of 0.277.

The sequence GCTTACGGGTCAAAGGTTATAGCGTGAATAGAAT showed a PBM binding z-score of 4.52.

Take ACTATTAGTTGACTTAGGGCAACCGGTACGACGC: the PBM binding z-score was found to be 0.734.

AGATTGAGGTTATACGTAGATCAGGGAAGAAAGT displayed a PBM binding z-score of 0.96.

CCTACTAGGTCAATGGTCAGCTAAAGCAGCTCGC: the PBM binding z-score is 4.16.

ATCTGTAGGTAACAAGTTCAGTGAAAGAGAGGAC yielded a PBM binding z-score of 1.42.

The sequence CAAACTAGGTCAACAGGTCAAAGTCCGCTTCCCG returned a PBM binding z-score of 6.36.

Turning to TCTCGGAGGACACGAAAGGTTAGAGCTCGACATC, the PBM binding z-score worked out at 2.3.

Turning to GCTTGTATATCAAGGTTAAGAAAGACTAAGCTAA, the PBM binding z-score turned out to be 0.28.

Turning to TCCGCTAGGTCAACGATGGTCAGCTAATCTGCTA, the PBM binding z-score was found to be 4.83.

With CCTATGAGTTGACCATAAGGGCAACCGAAGCTCG, the PBM binding z-score is 1.09.
